These results are taken from PubChem BioAssay (NCATS).

The test system of assay [1] is CRL-7250. Briefly: Cytotoxic Profiling of Annotated Libraries Using Quantitative High-Throughput Screening (AID 1296008). Also: nearly all actives have a fitted effect of over 60% in size. Also: potency is read from the fitted curve at half-maximal effect. As to max response: % is scaled to controls: 0 for no effect and ±100 for the full control effect. The note with it: Five cell lines viability, CellTiter-Glo ATP luminescence, 48-72 h; max response: active compounds read low. The gist of the method: (§1)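 Cells exposed to compounds for 48 or 72 hr at 37 degrees Celsius. Viability read as ATP-coupled luminescence with CellTiter-Glo after 10 min at room temperature.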
(In general: In ATP-based viability assays light output follows the ATP content of the culture.)

Another assay deals with HEK293. Described as above. As to conditions: Five cell lines viability, CellTiter-Glo ATP luminescence, 48-72 h; max response: active compounds read low. A digest of the protocol: as §1
For assay [2], the system named is HaCat. The description is as above. The note with it: Five cell lines viability, CellTiter-Glo ATP luminescence, 48-72 h; max response: active compounds read low. A digest of the protocol: as §1
In a further assay the test system is KB-3-1. Described as above. The note with it: Five cell lines viability, CellTiter-Glo ATP luminescence, 48-72 h; max response: active compounds read low. The gist of the method: as §1
For assay [3], the system named is NIH3T3. The description is as above. As to conditions: Five cell lines viability, CellTiter-Glo ATP luminescence, 48-72 h; max response: active compounds read low. A digest of the protocol: as §1
Assay [4] relates to CRL-7250. Briefly: qHTS assay to identify novel small-molecules to repurpose for Merkel cell carcinoma treatment (AID 1296009). Also: nearly all actives have a fitted effect of over 60% in size. As to conditions: MCC and control cell lines, CellTiter-Glo viability, 72 h; at 44.8 µM (top of the series) unless noted. The gist of the method:
(§2)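 CellTiter-Glo luminescence after 72 hr compound exposure at 37 degree celsius gave cell viability. Libraries NPC and MIPE were run as 8- and 11-point dose responses; RLUs normalized to DMSO (negative) and no-cell (cytotoxicity) controls.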

For assay [5], the system named is HACAT. The description is as above. As to conditions: MCC and control cell lines, CellTiter-Glo viability, 72 h; at 44.8 µM (top of the series) unless noted. The gist of the method:
as §2

Assay [6] concerns NIH3T3. The description is as above. The note with it: MCC and control cell lines, CellTiter-Glo viability, 72 h; at 44.8 µM (top of the series) unless noted. The gist of the method:
as §2

Another assay deals with C33A. Briefly: Primary qHTS to identify gynecologic anti-cancer compounds using libraries of approved drugs and bioactive compounds (AID 1345084). Also: nearly all actives have a fitted effect of over 55% in size. Also: potency is read from the fitted curve at half-maximal effect. As to activity change, negative = cytotoxicity: % is scaled to controls: 0 for no effect and ±100 for the full control effect. The note with it: Gynecologic cancer cell panel viability, ATPlite luminescence, 48 h; series mostly up to 57.5 µM. A digest of the protocol: (§3)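 Cells, 1,000 per well, plated 16 h, then exposed 48 h at 37 C to compounds. Viability by ATPlite luminescence after 15 min at room temperature.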
A general note: Quantitative high-throughput screening tests each substance at several concentrations.

For another assay, the system named is CASKI. The assay is described as above. As to conditions: Gynecologic cancer cell panel viability, ATPlite luminescence, 48 h; series mostly up to 57.5 µM. A digest of the protocol: as §3
In a further assay the test system is Es-2. The assay is described as above. The note with it: Gynecologic cancer cell panel viability, ATPlite luminescence, 48 h; series mostly up to 57.5 µM. The gist of the method: as §3
The next assay deals with HeLa. The assay is described as above. The note with it: Gynecologic cancer cell panel viability, ATPlite luminescence, 48 h; series mostly up to 57.5 µM. The gist of the method:
as §3

The subject of another assay is HEK293T. Description: qHTS assay to identify novel small-molecules to repurpose for Merkel cell carcinoma treatment (AID 1296009). Also: nearly all actives have a fitted effect of over 60% in size. The note with it: MCC and control cell lines, CellTiter-Glo viability, 72 h; at 44.8 µM (top of the series) unless noted. A digest of the protocol:
as §2

For another assay, the system named is CAOV3. Description: Primary qHTS to identify gynecologic anti-cancer compounds using libraries of approved drugs and bioactive compounds (AID 1345084). Also: nearly all actives have a fitted effect of over 55% in size. Also: potency is read from the fitted curve at half-maximal effect. As to activity change, negative = cytotoxicity: % is scaled to controls: 0 for no effect and ±100 for the full control effect. As to conditions: Gynecologic cancer cell panel viability, ATPlite luminescence, 48 h; series mostly up to 57.5 µM. A digest of the protocol: as §3

“And” between values parts separate entries of the source, which are not always exact repeats. Equal entries are not always repeated. Records with an inconclusive call do not appear. Some compounds were tested as several samples or in several runs, with calls that do not always agree. Values without a mark were called inactive. The source made the active and inactive calls. Calls follow the shape of the dose curve; as a rule, active = well fitted curve in the direction sought with a large enough effect; inconclusive = small, poorly fitted or top-dose-only effect, or another doubt; inactive = no such curve, though single readings can be large; an effect the other way counts as inactive or inconclusive.

Take `COc1ccccc1CN[C@H]1C2CCN(CC2)[C@H]1C(c1ccccc1)c1ccccc1`: the call in the assay on CRL-7250 [1], in the assay on HaCat [2], in the assay with NIH3T3 [3], in the assay with CRL-7250 [4], in the assay with HACAT [5] and with NIH3T3 [6] was inactive. The max response in the assay on HEK293 is -17%; in the assay on KB-3-1 it was -8.54%. Besides, the Potency entry in the assay with C33A, in the assay on CASKI, with Es-2 and in the assay with HeLa was “inactive” each time.

As for `CCc1c(C(=O)C(N)=O)c2c(OCC(=O)OC)cccc2n1Cc1ccccc1`, the molecule was classed as inactive in the assay on CRL-7250 [1], in the assay on HEK293, in the assay with KB-3-1, in the assay on CRL-7250 [4] and with HEK293T. Moreover, the max response with HaCat [2] was -4%; in the assay on NIH3T3 [3], -0.844%. The Potency result in the assay with C33A, with CAOV3, in the assay with CASKI, in the assay with Es-2 and in the assay with HeLa was “inactive” throughout.

On to `COc1cc(C)[nH]c(=O)c1CNC(=O)c1c(C)n([C@H](C)C2CCOCC2)c2ccccc12`, for which the call with CRL-7250 [1], in the assay on HEK293, in the assay with KB-3-1, with NIH3T3 [3], in the assay on CRL-7250 [4] and in the assay with HEK293T was inactive. Also, in the assay with HaCat [2], the max response is 4.27%. The Potency result in the assay on C33A, in the assay on CAOV3, with CASKI, in the assay with Es-2 and with HeLa was “inactive” each time.

Take `CC1C/C=C/C(O)C(O)CC/C=C/c2cc(O)cc(O)c2C(=O)O1` (configuration not stated): the molecule was called inactive in the assay on CRL-7250 [1], in the assay with HEK293, in the assay with CRL-7250 [4] and with HEK293T. Also, the max response with HaCat [2] is -2.35%; in the assay with KB-3-1 it was 0.529%; with NIH3T3 [3], 3.47%. Besides, the Potency entry in the assay on C33A, with CASKI, with Es-2 and in the assay with HeLa was “inactive” each time.

Consider `CCN1C[C@]2(COC)[C@H](O)C[C@H](OC)[C@]34[C@@H]5C[C@]6(O)[C@H](OC(=O)c7ccccc7)[C@@H]5[C@@](O)([C@H]([C@H](OC)[C@H]23)[C@@H]14)[C@@H](O)[C@@H]6OC`, for which the molecule was called inactive in the assay on CRL-7250 [1], in the assay on HEK293, in the assay with NIH3T3 [3], with CRL-7250 [4], with HEK293T and in the assay on NIH3T3 [6]. In addition, the max response was 1.58% with HaCat [2] and 2.1% with KB-3-1. Moreover, the Potency entry in the assay with C33A, in the assay with CAOV3, in the assay with CASKI, in the assay on Es-2 and in the assay with HeLa was “inactive” throughout.

`CC(CCc1ccc(O)cc1)O[C@@H]1O[C@H](CO[C@H]2OC[C@](O)(CO)[C@H]2O)[C@@H](O)[C@H](O)[C@H]1O` (some centres not stated): the molecule was classed as inactive in the assay on CRL-7250 [1], with HEK293 and in the assay with HaCat [2]. Besides, the figures for the max response with KB-3-1 and in the assay on NIH3T3 [3] were 6.77% and 3.14%, respectively. Moreover, the outcome in the assay with CRL-7250 [4], in the assay with HACAT [5] and with HEK293T was “inactive [at 17.4 µM]” in each case. Also, the Potency result with C33A, with CASKI, in the assay with Es-2 and in the assay on HeLa was “inactive” in each case.

In the case of `COCC1OC(=O)c2coc3c2C1(C)C1=C(C3=O)C2CCC(=O)C2(C)CC1O` (configuration not stated), the outcome in the assay with CRL-7250 [1], in the assay with HEK293, with HaCat [2], in the assay on KB-3-1, with NIH3T3 [3] and in the assay with CRL-7250 [4] was inactive. In addition, the molecule was classed as inactive with HACAT [5], with HEK293T and in the assay on NIH3T3 [6]. Further, the Potency result in the assay with C33A, in the assay on CASKI, in the assay with Es-2 and in the assay on HeLa was “inactive” in each case.

Turning to `C/C=C(\C)C(=O)OC1CC2C(CC=C3CC(OC4CC(OC)C(OC5CC(OC)C(OC6OC(C)C(OC7OC(CO)C(O)C(O)C7O)C(OC)C6O)C(C)O5)C(C)O4)CCC32C)C2(O)CCC(C(C)=O)C12C` (configuration not stated), the outcome in the assay with CRL-7250 [1], in the assay on HaCat [2] and in the assay on KB-3-1 was inactive. The max response with HEK293 is -9.26%; with NIH3T3 [3], -0.91%. The outcome in the assay on CRL-7250 [4] and in the assay with HACAT [5] was “inactive [at 9.27 µM]” throughout. For the same molecule, the activity change, negative = cytotoxicity in the assay on C33A is 3.18% [at 11.6 µM]; with CAOV3 it was 5.78% [at 11.6 µM]; in the assay on CASKI it was 19.1% [at 11.6 µM]; in the assay on Es-2 it was 3.55% [at 11.6 µM]; in the assay with HeLa, -1.26% [at 11.6 µM].

`C[C@H](NC(=O)Cc1cc(F)cc(F)c1)C(=O)N[C@@H]1N=C(c2ccccc2)c2ccccc2N(C)C1=O`: the result in the assay on CRL-7250 [1], in the assay with HaCat [2], in the assay with CRL-7250 [4] and in the assay with HACAT [5] was inactive. For the same molecule, the max response in the assay on HEK293 was -14.2%; in the assay on KB-3-1, 4.54%; with NIH3T3 [3], -0.0571%. Moreover, the Potency result in the assay on C33A, with CASKI, in the assay on Es-2 and with HeLa was “inactive” each time.

Consider `C/C=C(\C)C(=O)OC1CC2C(C)(C)OC(=O)CC(OC(C)=O)C2(C)C2CC(OC(=O)C(C)C)C3(C)C(c4ccoc4)CC4OC43C12C` (configuration not stated), for which the outcome in the assay on CRL-7250 [1] and in the assay with HaCat [2] was inactive. The max response is -0.997% in the assay with HEK293, 7.39% in the assay on KB-3-1 and 0.059% in the assay on NIH3T3 [3]. For the same molecule, the outcome with CRL-7250 [4] and in the assay with HACAT [5] was “inactive [at 17.4 µM]” in each case. Also, the Potency entry in the assay with C33A, in the assay with CASKI, in the assay with Es-2 and in the assay with HeLa was “inactive” each time.

With `CCOc1ccccc1-n1c(C(C)N2CCN(C(=O)COc3ccc(Cl)cc3)CC2)nc2ccccc2c1=O` (configuration not stated), the Potency was 5.17 µM (active) and 3.71 µM (active) in the assay on CRL-7250 [1]; 4.11 µM (active) and 2.95 µM (active) in the assay with HEK293; 18.6 µM (active) with HaCat [2]; 1.03 µM (active) and 933 nM (active) with NIH3T3 [3]; 3.98 µM (active) with Es-2. Further, in the assay with HaCat [2], the max response was -19.2%. Besides, the Potency entry in the assay with C33A, with CASKI and in the assay on HeLa was “inactive” in each case.

`Cn1ncnc1COc1nn2c(-c3c(F)cccc3F)nnc2cc1C1CCC1`: the call with CRL-7250 [1], with HEK293, in the assay with HaCat [2], in the assay on KB-3-1, with CRL-7250 [4] and in the assay with HACAT [5] was inactive. In addition, in the assay with HEK293T, the molecule was called inactive. Further, in the assay on NIH3T3 [3], the max response is 2.04%. Besides, the Potency entry in the assay with C33A, in the assay on CASKI, in the assay on Es-2 and in the assay with HeLa was “inactive” in each case.

For the molecule `CN[C@H]1[C@H](O)[C@H](O[C@@H]2[C@@H](O)[C@H](O[C@H]3O[C@H]([C@H](C)O)[C@@H](O)[C@H](O)[C@H]3N)[C@@H](N)C[C@H]2N)OC[C@@]1(C)O`, the outcome in the assay on CRL-7250 [1], in the assay with HaCat [2], in the assay on CRL-7250 [4] and in the assay with HACAT [5] was inactive. In addition, the max response is -1.94% in the assay on HEK293, 3.55% in the assay with KB-3-1 and 4.53% in the assay on NIH3T3 [3]. Further, the Potency entry in the assay on C33A, in the assay with CAOV3, in the assay with CASKI, with Es-2 and in the assay with HeLa was “inactive” in each case.
